103 compounds from PubChem BioAssay AID652031 (The Scripps Research Institute Molecular Screening Center, 2013) can be followed below.

SMILES strings stand for the structures. Hit rate of the full screen: of about 16,000 compounds, about 70 (0.4%) were called active. The list comes from a sample in which actives are over-represented; it also holds similar structures and randomly drawn compounds. Unmarked numbers belong to inactive results. No stated cut-off is given here; in the data, active means inhibition above about 50%; inactive means the rest.

In the assay the target is Kappa-type opioid receptor (Homo sapiens) (UniProt P41145). Put plainly: blocks the human kappa opioid receptor, Maybridge compounds (AID 652031). As to conditions: OPRK1 cells, antagonist mode, fluorescence readout; at 9 µM; hits give high values.
Kappa-type opioid receptor (Homo sapiens), sequence (P41145 whole entry, looked up): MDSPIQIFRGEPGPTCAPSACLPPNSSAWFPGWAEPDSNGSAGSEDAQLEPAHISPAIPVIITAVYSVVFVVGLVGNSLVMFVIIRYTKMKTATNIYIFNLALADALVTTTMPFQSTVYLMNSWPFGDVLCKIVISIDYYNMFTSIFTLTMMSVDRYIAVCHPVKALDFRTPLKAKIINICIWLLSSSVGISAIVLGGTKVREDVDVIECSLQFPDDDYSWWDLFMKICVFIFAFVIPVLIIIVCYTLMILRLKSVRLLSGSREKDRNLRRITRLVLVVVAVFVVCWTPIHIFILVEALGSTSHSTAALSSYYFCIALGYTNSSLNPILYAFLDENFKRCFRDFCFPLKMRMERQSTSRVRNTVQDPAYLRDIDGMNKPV
For orientation: inhibition means the change of the read-out against control, counted positive when it falls. With `O=C(OCc1ccco1)c1cnc(Nc2ccc(OC(F)(F)F)cc2)nc1C(F)(F)F`, the inhibition is 17.4%.

For `CCOC(=O)COc1cccc2c(C)cc(=O)oc12`, the inhibition was -1.5%.

In the case of `Nc1ccccc1SC(C[N+](=O)[O-])c1ccccc1` (stereo not drawn), the inhibition was 10.6%.

On to `Cc1cc(NC(=O)c2cc(-c3ccccc3)c(C(F)(F)F)s2)no1`, for which the inhibition was -1.6%.

As for `CSc1sc(C(N)=O)cc1C#N`, the inhibition was 6.9%.

As to `N/C(=N/OC(=O)NC(=O)c1c(Cl)cccc1Cl)c1ccc(F)cc1F`, the inhibition was -5.4%.

Turning to `CCOC(=O)CNC(=O)c1ccc(-c2cccc([N+](=O)[O-])c2)o1`, the inhibition is 9.9%.

Take `COC(=O)C1=C(NNc2ccccc2)CSC1`: the inhibition is 8.6%.

Consider `N#CCCSc1sc(=S)sc1SCCC#N`, for which the inhibition was -2.5%.

With `O=C(CSc1nnc(-c2ccncc2)o1)N1CCc2ccccc21`, the inhibition was -5.6%.

As for `NC(N)=N/C(N)=N/c1nnc(C(F)(F)F)s1`, the inhibition was 13.1%.

Regarding `COc1ccccc1N1CCN(C/C(N)=N/O)CC1`, the inhibition was -2.8%.

As for `CC(C)(C)C(=O)NNC(=O)c1ccc(Oc2ccc(C3SCCS3)cc2)o1`, the inhibition is 30.1%.

In the case of `CCOC(=O)c1cc(C)n(-c2cccc([N+](=O)[O-])c2)c1-c1ccccc1`, the inhibition is -0.8%.

For the compound `COC(=O)c1ccc(/C=C2\C(=O)Nc3ccccc32)n1-c1ccc(F)cc1`, the inhibition was 84.7% (active).

`O=C(O)c1nccnc1C(=O)NCCSCc1c(F)cccc1Cl`: the inhibition was 2.6%.

In the case of `Cc1ccc(S(=O)(=O)NC(=O)NNc2ncnc3scc(-c4ccccc4)c23)cc1`, the inhibition was -34.5%.

As to `Oc1ccc(-n2cncn2)cc1`, the inhibition is -0.4%.

With `N#Cc1cc([N+](=O)[O-])c(N2CCCC2)cc1N1CCCC1`, the inhibition was -4.1%.

As for `S=C(Nc1cccnc1)N1CCCN(Cc2ccc(Cl)cc2Cl)CC1`, the inhibition was 4.7%.

With `Cc1ccc(Oc2c(C)[nH]c(=S)[nH]c2=O)cc1`, the inhibition was -1.2%.

Consider `Oc1ccccc1C=NCCCN=Cc1ccccc1O`, for which the inhibition is -15.8%.

Turning to `COc1ccc(/C(C)=N/Nc2c([N+](=O)[O-])cc(C(F)(F)F)cc2[N+](=O)[O-])cc1CC#N`, the inhibition was -23.7%.

Turning to `O=c1cc(-c2ccccc2)sc2ccc(Cl)cc12`, the inhibition is -5.7%.

On to `FC(F)(F)c1ccc(/C=N/Nc2nccc(C(F)(F)F)n2)cc1`, for which the inhibition was 6.7%.

Take `O=C(Cn1nnc2ccccc21)NCCSCc1ccco1`: the inhibition was 6.7%.

Take `CCOC(=O)/C(C#N)=C/NNc1c(C)csc1C(=O)OC`: the inhibition was 8.8%.

For `CCOC(=O)c1nnc2c(Br)c(C)nn2c1C`, the inhibition is 3.1%.

Turning to `Cn1c(=O)c2c(ncn2Cc2nnc(-c3ccccc3)o2)n(C)c1=O`, the inhibition is -5.9%.

As for `C/C(=N\NC(=S)Nc1cccc(F)c1)c1ccco1`, the inhibition was 14.4%.

Consider `Cc1nc2c(ncn2-c2ccccc2)c(=O)n1NC(=O)CN1CCCC1`, for which the inhibition is 1.8%.

As for `Cc1ccc2c(c1)C(=O)C(=O)S2`, the inhibition was -13.9%.

For `N#CCc1ccc(NC(=O)c2ccccc2C(=O)Nc2ccc(CC#N)cc2)cc1`, the inhibition is 20.8%.

`O=[N+]([O-])c1cc(C(F)(F)F)ccc1OCCO`: the inhibition is 6.7%.

With `O=C(N/N=C/c1ccc(Cl)cc1Cl)/C(=C/c1cccs1)NC(=O)c1ccccc1`, the inhibition was 11.5%.

Take `CC(CC(=O)O)Oc1ccc(Cl)cc1[N+](=O)[O-]` (stereo not drawn): the inhibition was -0.1%.

For `O=C(CSC1=NCCc2ccccc21)Nc1ccc(F)cc1F`, the inhibition is -6.1%.

In the case of `COC(=O)CCN1CCc2cc(N=Nc3ccc(C(F)(F)F)cc3)ccc21`, the inhibition is 15.2%.

`CCOC(=O)NC(=O)/C(=C/NC(C)C)C(=O)OCC`: the inhibition was 5.6%.

Consider `CCCN(CCC)S(=O)(=O)c1ccc(C(=O)Oc2c(C)cccc2OC)cc1`, for which the inhibition is -3.1%.

As for `Cc1nnsc1C(=O)NN(C)c1ccc([N+](=O)[O-])cn1`, the inhibition is 14.8%.

`CC(=O)c1nnc2cc(C)nn2c1C`: the inhibition is 28.9%.

Regarding `O=C(N/N=C/c1cccs1)C(=O)Nc1ccc(Cl)c(Cl)c1`, the inhibition was -4.8%.

Take `CC(=O)OCC(=O)[C@@]1(O)[C@H](C)CC2C3CCC4=CC(=O)C=CC4(C)C3=CCC21C` (stereo partly drawn): the inhibition is 0.2%.

Take `O=C(Nc1ccc(OCc2ccccc2)cc1)Nc1ccc2c(c1)C(=O)OC2`: the inhibition is -8.9%.

Regarding `Cc1nc(-n2cccc2)sc1C(=O)N/N=C/c1ccccc1Cl`, the inhibition is 33.9%.

As for `O=C(CSc1nc2ccccc2o1)N1CCC(n2cccc2)CC1`, the inhibition was 1.7%.

Take `Clc1ccc(CO/N=C/c2nc3ccccc3s2)cc1`: the inhibition is 16.1%.

In the case of `Cc1ccc(C(=O)N2CCN(c3cccc4[nH]ccc34)CC2)cc1`, the inhibition is 2.5%.

On to `COc1cc(OC)nc(/N=C/c2nc(-c3ccccc3)oc2O)n1`, for which the inhibition was 5.7%.

As to `O=C(NNC(=S)Nc1ccc(S(=O)(=O)N2CCCCC2)cc1)c1ccncc1`, the inhibition is 6%.

On to `Cn1nc(C(C)(C)C)c(NC(=O)c2sccc2Cl)c1C(C)(C)C`, for which the inhibition was -1.9%.

Consider `CSc1nc(N/C=C(\C#N)C(=O)c2cccs2)n2nc(C)cc2n1`, for which the inhibition was 9.3%.

On to `O=c1c2c(nc3nc[nH]n13)CCC2`, for which the inhibition is -20.2%.

Turning to `O=C(O)CCC(=O)Nc1ccccc1`, the inhibition was 9.6%.

As to `Cn1cc(C(=O)Nc2ccc(F)c(Cl)c2)c(N)n1`, the inhibition was 20.6%.

For `Cc1nc(C(F)(F)F)ccc1C(=O)NCCNc1ncccc1C(F)(F)F`, the inhibition was -36.9%.

As for `OC(CNCc1ccc2c(c1)OCO2)COc1ccccc1` (stereo not drawn), the inhibition is -20.1%.

Take `Cn1cccc1CNC(=O)c1cc(F)cc2c1OCOC2`: the inhibition is 11.7%.

As for `CCO/N=C\c1nn(S(C)(=O)=O)cc1Br`, the inhibition is -12.1%.

On to `Cc1nn(S(=O)(=O)c2ccc(Cl)cc2)cc1-c1ccccc1`, for which the inhibition was 0.1%.

As to `O=C(CSc1ccc(Cl)cc1)NCCSCc1ccco1`, the inhibition is 15.7%.

Turning to `CCOC(=O)Cc1nc(N)ncc1C(=O)OCC`, the inhibition is 17.3%.

Regarding `CC(C)(C)c1cc(C(=O)/C=C2/NC(=O)CS2)no1`, the inhibition was 6.7%.

As for `OC(CNCCNc1nccc(C(F)(F)F)n1)COc1ccc(Cl)c(Cl)c1` (stereo not drawn), the inhibition is -9.3%.

Consider `Cc1ccc(S(=O)(=O)NNC(=S)NC(C)(C)C)cc1`, for which the inhibition is -0.7%.

In the case of `NC(=O)C1CCN(CC(O)COc2ccc(Cl)c(Cl)c2)CC1` (stereo not drawn), the inhibition was -8.2%.

In the case of `O=C(Nc1ccccc1C(=O)NC1CCSC1)c1cccc(Cl)c1` (stereo not drawn), the inhibition was -15%.

As for `O=S(=O)(c1ccc(Cl)s1)N1CCN(c2ccccc2)CC1`, the inhibition is -14.3%.

As for `CC(C)n1c(SCC(=O)c2cccc([N+](=O)[O-])c2)nc2cc(C(F)(F)F)ccc21`, the inhibition was -1.6%.

Consider `O=c1oc2c3ccccc3c3oc(=O)sc3c2s1`, for which the inhibition was 13.6%.

Consider `COc1ccc(Cc2nc(C(C)(C)C)cs2)cc1`, for which the inhibition was 10.7%.

Regarding `COC(=O)/C=C/c1cn(C2OCC(CO)C2O)c(=O)[nH]c1=O` (stereo not drawn), the inhibition is -22%.

With `O=S(=O)(CCSc1ccccc1NS(=O)(=O)c1cccs1)c1ccc(Cl)cc1`, the inhibition is -16.4%.

As to `CCOC(=O)Cn1sc2nc(C)cc(C)c2c1=O`, the inhibition was -8.2%.

Take `CCOc1c(N2CCCCC2)c(=O)c1=O`: the inhibition was 13.6%.

For the compound `CN(C)C(=S)Nc1ccc(Br)cc1Cl`, the inhibition was 12.1%.

In the case of `CC(OC(=O)c1cccc(Cl)c1)c1ccc[n+](C)c1` (stereo not drawn), the inhibition is 1.5%.

`CCN(CCN1C(=O)CCC1=O)c1cccc(NC(C)=O)c1`: the inhibition is -3.7%.

As to `O=c1[nH]cc(Br)c(=O)[nH]1`, the inhibition is 6.1%.

For `N#C/C(=C\C=C\c1ccccc1)c1nc2ccccc2[nH]1`, the inhibition was 13.4%.

`O=C(NNC(=S)Nc1ccccc1Cl)c1ccc(OC(F)(F)F)cc1`: the inhibition is 19.8%.

In the case of `Cc1cc(C(=O)NNC(=O)c2cc(C)n(C(C)(C)C)n2)no1`, the inhibition was 8.1%.

Take `O=C1CCCCC(=O)c2ccccc2N1`: the inhibition was 7.1%.

Regarding `CC(=O)OCc1ccc(COC(C)=O)c(OC(C)=O)c1OC(C)=O`, the inhibition is -15.9%.

Take `O=C(NCc1ccc2c(c1)OCO2)c1sccc1Br`: the inhibition is -14.9%.

On to `O=C(c1ccccc1I)c1c[nH]c2ccccc12`, for which the inhibition was 2.4%.

As to `Cc1ccc(NC(C(=O)O)c2ccccc2)cc1` (stereo not drawn), the inhibition is -11.7%.

Regarding `COc1ccc(COCC(O)CN2CCN(c3ccc(C(F)(F)F)cn3)CC2)cc1` (stereo not drawn), the inhibition was -10.5%.

In the case of `O=c1cc(-c2ccccc2)cc(-c2ccccc2)o1`, the inhibition was -11.3%.

Take `CCOC(=O)/C(C#N)=C/c1ccc(-c2nccs2)cc1C(C)(C)C`: the inhibition was -2.8%.

On to `CCOC(=O)c1c(C)csc1NC(=O)CC(=O)C(F)(F)F`, for which the inhibition was -3%.

On to `N#C/C(=C\c1sccc1Oc1ccccc1)S(=O)(=O)c1ccc(C(F)(F)F)cn1`, for which the inhibition was -9.5%.

For `Cc1ccc(/C=c2\sc3nc4ccccc4n3c2=O)o1`, the inhibition was 53.6% (active).

For the compound `COC(=O)c1ccccc1NC(=S)NNC(=O)c1ccc([N+](=O)[O-])cc1`, the inhibition was 7.8%.

For the compound `Cc1ccc(S(=O)(=O)NNC(=O)CCc2nc(-c3ccc(Cl)cc3)no2)cc1`, the inhibition was -5.8%.

With `O=C(Nc1ccccc1)N1CCN(Cc2ccccc2)CC1`, the inhibition was 8.5%.

For `O=c1oc2ccc(Cl)cc2cc1-c1ccc([N+](=O)[O-])cc1`, the inhibition is -18.5%.

Regarding `Cn1cnc(S(=O)(=O)Nc2ccc3[nH]ccc3c2)c1`, the inhibition was -0.5%.

Regarding `O=[N+]([O-])c1ccc(N2CCSCC2)cc1O`, the inhibition was 3.6%.

As for `CCSC(=O)NCc1ccccc1`, the inhibition is -12.7%.

In the case of `Cc1nc2sc(-c3ccccc3)cc2c(=O)o1`, the inhibition is -0.4%.

Turning to `CCCS(=O)(=O)c1csc(C(=O)OC)c1N/N=C/c1cccs1`, the inhibition is -24.1%.
